Experimental data: PubChem BioAssay AID745 (Emory University Molecular Libraries Screening Center, 2007)
About 40 (0.1%) of roughly 33,000 compounds were called active. Rule as the data show it: active = z-score below about -3; inactive = the rest. The full list was thinned out, with actives kept by preference.

Test: inhibitors of measles virus growth in cells, primary screen, measles RdRp inhibitor project, cell-based, single point, HTS (AID 745)
Details: infected Vero cells, GFP fluorescence, 64 h; stronger effect = lower value

z-score, inactive:
Nc1c(C(=O)Nc2ccc(Br)cc2)sc2nc3c(c(-c4ccco4)c12)CCCCC3 -0.89
Cc1ccc(-c2cc3nc(C)cc(C(F)(F)F)n3n2)cc1 -0.75
Cc1cc(C)cc(NC(=O)c2cnn3c(C(F)(F)F)cc(-c4ccco4)nc23)c1 0.42
COc1ccc(C=Cc2nc3ccccc3[nH]2)cc1 -0.15
Cc1ccc(-n2c(SCC(=O)OCc3ccccc3)nc3c(c2=O)SCC3)cc1 -1
Nc1nc2ccccc2n1CCOc1ccc([N+](=O)[O-])cc1 -0.25
CCOC(=O)c1cnc2ccc(Cl)cc2c1Nc1ccc2c(c1)OCCO2 -0.29
COc1ccccc1-n1c(C)nc2cc(C(=O)NCc3cccnc3)ccc21 1.95
C=CCOC(=O)C1=C(C)N=C2SCCC(=O)N2C1c1ccc(Br)cc1 (stereo not given) -1.08
Cc1cccc(C)c1NC(=O)CSc1ccc([N+](=O)[O-])cn1 0.01
O=C(NCc1ccccc1)c1ccc2c(=O)n(-c3ccccc3)c(=S)[nH]c2c1 0.39
CN(C(=O)CCn1c(=S)oc2ccccc21)C1CCCCC1 -2.69
Cc1cc(C)cc(-n2nc3c(c2NC(=O)CCCCl)CSC3)c1 -0.91
Cc1ccc(S(=O)(=O)n2nc(OC(=O)c3ccc(F)cc3)cc2N)cc1 -1.65
CCCc1n(CC(O)COc2cccc(Cl)c2)c2ccccc2[n+]1C (stereo not given) 0.55
Cc1ccc(Sc2c(C)nn(C(C)(C)C)c2OC(=O)C2CCCC2)cc1 -0.01
COc1cc(C2NC(=O)N(C)C(C)=C2C(=O)OCCc2ccccc2)cc(Br)c1O (stereo not given) -0.63
O=C(NCCN1CCOCC1)c1cc(Sc2cccc(Cl)c2)nc2ccccc12 0.36
COC(=O)c1ccccc1Oc1c(F)c(F)nc(NCCO)c1F -0.51
Cc1ccc(S(=O)(=O)C2(C(=O)N(C)Cc3ccccc3)CC2)cc1 0.74
Cc1ccc(-c2nnn(CC(=O)Nc3ccc(OC(F)(F)F)cc3)n2)cc1 0.34
Cc1ccc(S(=O)(=O)N2N=C(c3ccccc3)CC2c2ccccc2Cl)cc1 (stereo not given) 0.52
O=C1C(=O)N(c2nccs2)C(c2ccccc2Cl)/C1=C(\O)c1ccc(F)cc1 (stereo not given) 1.65
Cc1cc(C)cc(NC(=O)CCCn2c(=S)[nH]c3ccccc3c2=O)c1 -1.99
Cc1ccccc1CSC1=NCCN1C(=O)C12CC3CC(CC(C3)C1)C2 -0.58
